From PubChem BioAssay (Tox21)
Records with an inconclusive call do not appear. Active and inactive are the calls of the source. Unless noted, the call rests on the fitted dose curve; in most records, active means well fitted curve in the direction sought with a large enough effect in the repeat runs; inconclusive means weak or mixed curves; inactive means no such curve, though single readings can be large; an effect the other way counts as inactive or inconclusive.

Columns and labels:
[1] = target: Thyrotropin receptor (Homo sapiens) (UniProt P16473); experiment: qHTS assay to identify small molecule agonists of the thyroid stimulating hormone receptor (TSHR) signaling pathway (AID 1224843; calls by dose curve; further: nearly all actives have a fitted effect of over 45% in size)
Chain of Thyrotropin receptor (Homo sapiens) (P16473 whole entry, looked up): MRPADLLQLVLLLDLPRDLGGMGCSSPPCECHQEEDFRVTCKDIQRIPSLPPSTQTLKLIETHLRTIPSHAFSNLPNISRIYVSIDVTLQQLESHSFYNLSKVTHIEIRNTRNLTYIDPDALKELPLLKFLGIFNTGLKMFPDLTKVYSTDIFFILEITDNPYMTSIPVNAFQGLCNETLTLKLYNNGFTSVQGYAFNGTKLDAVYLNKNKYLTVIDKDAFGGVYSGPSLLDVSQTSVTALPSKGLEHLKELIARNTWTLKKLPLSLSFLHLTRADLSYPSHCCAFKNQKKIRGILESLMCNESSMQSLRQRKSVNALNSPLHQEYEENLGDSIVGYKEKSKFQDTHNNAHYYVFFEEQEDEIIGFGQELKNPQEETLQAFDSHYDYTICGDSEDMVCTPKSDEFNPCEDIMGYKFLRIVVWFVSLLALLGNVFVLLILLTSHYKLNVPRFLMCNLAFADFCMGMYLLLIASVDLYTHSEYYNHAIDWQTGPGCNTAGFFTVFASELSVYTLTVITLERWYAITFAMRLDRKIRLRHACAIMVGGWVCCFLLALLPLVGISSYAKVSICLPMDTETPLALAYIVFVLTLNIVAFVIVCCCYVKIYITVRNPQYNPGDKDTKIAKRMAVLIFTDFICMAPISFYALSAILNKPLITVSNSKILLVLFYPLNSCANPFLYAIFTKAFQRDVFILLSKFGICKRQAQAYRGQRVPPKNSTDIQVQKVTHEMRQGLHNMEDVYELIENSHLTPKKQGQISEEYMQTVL
Method in brief: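 Agonist activity read as cAMP rise via d2/cryptate HTRF competition, 1 h room-temperature detection, in HEK293 cells expressing TSHR. Fifteen-point titrations, each run in triplicate, with a 30 min room-temperature incubation beforehand.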

[2] = qHTS assay to identify small molecule agonists of the hypoxia (HIF-1) signaling pathway - cell viability counter screen (AID 1224844; calls by dose curve; further: nearly all actives have a fitted effect of over 50% in size)
Method in brief: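 In this counter screen, HRE-bla ME-180 cell viability after 17 hrs of compound exposure at 37C was read by CellTiter-Glo luminescence, multiplexed with the beta-lactamase reporter measurement.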

[3] = qHTS assay to identify small molecule agonists of H2AX (AID 1224845; active means well fitted activation curve with a large enough effect in the signal ratio in the repeat runs, not every such curve was filed as active; the % refers to the signal ratio)
Method in brief: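 Phospho-H2AX Ser139 measured by HTRF (ex 320 nm; em 665 and 620 nm) after 24 hr antibody incubation. Compounds, 15 concentrations, 0.76% DMSO, were applied to CHO-K1 cells for 3hr at 37C before lysis.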

[4] = qHTS assay to identify small molecule agonists of H2AX - cell viability counter screen (AID 1224847; calls by dose curve; further: top concentration of the series differs between compounds; nearly all actives have a fitted effect of over 30% in size)
Method in brief: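 Compounds tested at 15 concentrations were incubated 3 hr at 37C with wild-type CHO-K1 cells; cellular ATP-based luminescence (CellTiter-Glo) indicated viability.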

[5] = qHTS assay to identify small molecule antagonists of the estrogen related receptor (ERR) signaling pathway from Tox21 library (AID 1224848); further: nearly all actives have a fitted effect of over 50% in size; further: potency means the concentration at half of the fitted maximal effect
Method in brief: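 Luciferase luminescence (ONE-Glo, 30 min room temperature) was the read-out. Cells of the NTP-supplied ERR line, 2,000 per well, were given 6 h at 37 C before compound addition in DMSO and 18 h exposure at 37 C.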

[6] = qHTS assay to identify small molecule agonists of the estrogen related receptor (ERR) signaling pathway from Tox21 library (AID 1224849; calls by dose curve; further: nearly all actives have a fitted effect of over 15% in size); conditions: ERR reporter cell line, ONE-Glo luciferase, 18 h; at 92.4 µM (top of the series) unless noted
Method in brief: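 Luciferase activity in ERR pathway reporter cells served as the agonist readout; exposure lasted 18 h at 37 C, with ONE-Glo detection after 30 min at room temperature.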

[7] = qHTS RealTime-Glo MT Cell Viability Assay in HepG2 cells - 24 hour (AID 1224867); further: nearly all actives have a fitted effect of over 50% in size
Method in brief: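 Cells + NanoLuc/prosubstrate dispensed (600 cells/well) → 5 h at 37 C/5% CO2 → compounds in DMSO transferred → 40 h incubation at 37 C, luminescence read at 0, 8, 16, 24, 32, 40 h.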

[8] = qHTS RealTime-Glo MT Cell Viability Assay in HEK293 cells - 32 hour (AID 1224868); further: top concentration of the series differs between compounds; nearly all actives have a fitted effect of over 50% in size
Method in brief: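 Tox21 10K qHTS, HEK293, 600 cells/well, RealTime-Glo reagent co-dispensed with cells; 5 h preincubation, compound by pintool, 37 C, luminescence at 0–40 h.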

[9] = A CellTox Green Cytotoxicity Assay to monitor cytotoxicity in HEK293 cells - 0 hour (AID 1224869); further: nearly all actives have a fitted effect of over 50% in size
Method in brief: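 Real-time, in one plate: 600 HEK293 cells/well with dead-cell DNA dye, pinned compound after 5 h, 37 C incubation over 40 h; viable cells give no appreciable fluorescence.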

[10] = qHTS assay to identify small molecule agonists of the hypoxia (HIF-1) signaling pathway (AID 1224846; active means well fitted activation curve with a large enough effect in the signal ratio in the repeat runs, not every such curve was filed as active; the % refers to the signal ratio)
Method in brief: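 ME-180 HRE-bla reporter cells; compounds in DMSO, 17 h at 37C; read-out beta-lactamase via CCF4-AM FRET.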
On the % scale 0 is the no-effect control and ±100 the full control effect.

O=c1[nH]c(=O)n([C@H]2C[C@H](O)[C@@H](CO)O2)cc1I
inactive: Potency [1] | Potency [2] | outcome [3] | Potency [4] | Potency [5] | activity change, positive = activation [6] 11% [at 42.5 µM] | Potency [7] | Potency [8] | Potency [9]

COC(C)(C)CCCC(C)CC=O (stereo unspecified)
inactive: Potency [1] | Potency [2] | outcome [3] | outcome [10] | Potency [5] | activity change, positive = activation [6] 8.65% | Potency [7] | Potency [9]

C=C1CC[C@H]2C[C@@H]1C2(C)C
inactive: Potency [1] | Potency [2] | outcome [3] | outcome [10] | Potency [7] | Potency [9]

CCO[Si](CCC1CCC2OC2C1)(OCC)OCC (stereo unspecified)
inactive: Potency [1] | Potency [2] | outcome [3] | outcome [10] | Potency [5] | activity change, positive = activation [6] 3.88% | Potency [7] | Potency [9]

O=C(O)Cc1ccc(CCNS(=O)(=O)c2ccc(Cl)cc2)cc1
inactive: Potency [1] | Potency [2] | outcome [3] | outcome [10] | Potency [5] | activity change, positive = activation [6] 0.244% [at 42.5 µM] | Potency [7] | Potency [9]

O=C(O)CN(CCOCCOCCN(CC(=O)O)CC(=O)O)CC(=O)O
inactive: activation [1] -8.79% [at 0.349 µM] | activity change, negative = cytotoxicity [2] -1.26% [at 0.29 µM] | activation (H2AX phosphorylation) [3] -0.327% [at 0.582 µM] | activity change, negative = cytotoxicity [4] 3.97% [at 0.582 µM] | activity, negative = inhibition [5] 2.61% [at 0.349 µM] | activity change, positive = activation [6] 1.46% [at 0.349 µM] | activity change, negative = cytotoxic [8] 6.99% [at 0.29 µM] | cytotoxicity [9] 0.267% [at 0.29 µM]

C[C@H](NC(CCc1ccccc1)C(=O)O)C(=O)N1CCC[C@H]1C(=O)O (stereo partly specified)
inactive: Potency [1] | Potency [2] | outcome [3] | outcome [10] | activity change, positive = activation [6] -0.914% [at 42.5 µM] | Potency [7] | Potency [8] | Potency [9]
active: Potency [5] 5.96 µM

Cc1ccc(=O)n(-c2ccccc2)c1
inactive: Potency [1] | Potency [2] | outcome [3] | Potency [4] | Potency [5] | activity change, positive = activation [6] -0.153% [at 42.5 µM] | Potency [7] | Potency [8] | Potency [9]

NS(=O)(=O)c1ccccc1Cl
inactive: Potency [1] | Potency [2] | outcome [3] | outcome [10] | Potency [5] | activity change, positive = activation [6] 2.78% | Potency [7] | Potency [8] | Potency [9]

CCO/C([O-])=N/c1c[n+](N2CCOCC2)no1
inactive: Potency [1] | Potency [2] | outcome [3] | Potency [4] | Potency [5] | Potency [7] | Potency [8] | Potency [9]

CCOC(=O)[C@H](CCc1ccccc1)N[C@@H](C)C(=O)N1[C@H](C(=O)O)C[C@@H]2CCC[C@@H]21
inactive: Potency [1] | Potency [2] | outcome [3] | Potency [4] | Potency [5] | activity change, positive = activation [6] 3.92% [at 42.5 µM] | Potency [7] | Potency [8] | Potency [9]

OC1CCCCC1c1ccccc1 (stereo unspecified)
inactive: Potency [1] | Potency [2] | outcome [3] | outcome [10] | Potency [5] | activity change, positive = activation [6] 0.961% | Potency [7] | Potency [8] | Potency [9]

COC(=O)CC(C)=O
inactive: Potency [1] | Potency [2] | outcome [3] | outcome [10] | Potency [5] | activity change, positive = activation [6] 2.59% | Potency [8] | Potency [9]

Nc1c2c(nc3ccccc13)CCCC2O (stereo unspecified)
inactive: Potency [1] | Potency [2] | outcome [3] | Potency [4] | Potency [5] | activity change, positive = activation [6] 0.138% [at 42.5 µM] | Potency [7] | Potency [8] | Potency [9]

Nc1ccccc1S(=O)(=O)O
inactive: Potency [1] | Potency [2] | outcome [3] | outcome [10] | Potency [5] | Potency [7] | Potency [9]

NC(=O)c1ccc([N+](=O)[O-])cc1
inactive: Potency [1] | Potency [2] | outcome [3] | outcome [10] | Potency [5] | activity change, positive = activation [6] -5.69% | Potency [7] | Potency [9]

c1ccc(CC2=NCCN2)cc1
inactive: Potency [1] | Potency [2] | outcome [3] | Potency [4] | Potency [5] | activity change, positive = activation [6] -1.01% [at 42.5 µM] | Potency [7] | Potency [8] | Potency [9]

COC(=O)CCSCCC(=O)OC
inactive: Potency [1] | Potency [2] | outcome [3] | outcome [10] | Potency [5] | activity change, positive = activation [6] 1.8% | Potency [7] | Potency [8] | Potency [9]

CCN(CC)CCNC(=O)c1cc(S(C)(=O)=O)ccc1OC
inactive: Potency [1] | Potency [2] | outcome [3] | Potency [7] | Potency [8] | Potency [9]

CCN(CC)CCOCCOC(=O)C1(c2ccccc2)CCCC1
inactive: Potency [1] | Potency [2] | outcome [3] | Potency [7] | Potency [9]
